This is a sample that favours compounds with a hit; in the whole collection about 21% have one here.
Pf growth 48h – Primary qHTS for delayed death inhibitors of the malarial parasite plastid, 48 hour incubation. P. falciparum luciferase growth in erythrocytes, 48 h. 310,000 compounds, 5.9% hits. Potency, µM (top dose mostly 28.7 µM), without a hit: top-dose activity change, negative = inhibition, usual class: inhibitors; also: potency is read from the fitted curve at half-maximal effect; % is scaled to controls: 0 for no effect and ±100 for the full control effect
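In quantitative HTS format, infected erythrocytes bearing luciferase-reporter parasites were treated for a single generation at 37 C. Luminescence after adding detection reagent served as the growth measure.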
Shiga inhibitor – A qHTS for Small Molecule Inhibitors of Shiga Toxin. inhibition, % at 38.7 µM. AID 2315, 2010. Vero cells, Shiga toxin protein synthesis inhibition reporter. 290,000 compounds, 9.2% hits; in the data active = inhibition mostly above about 28%, no sharp cut-off; inactive = mostly below about 43%; also: 0% is about no effect
AMA1-RON2 inh – qHTS for Inhibitors of AMA1-RON; Towards Development of Antimalarial Drug Lead: Primary Screen; Potency, µM (series often up to 58.2 µM), without a hit: at the top dose activity change, negative = inhibition, actives largely listed as inhibitors; 360,000 compounds, 0.2% hits; AlphaScreen AMA1-biotinylated RON2 peptide binding; Plasmodium falciparum AMA1 (3D7) - RON2 peptide interaction;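 also: potency is read from the fitted curve at half-maximal effect; 0% = vehicle wells and -100% = peptide control; nearly all actives have a fitted effect of over 45% in size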
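AMA1 (3D7) with his tag at 25 nM final met compounds first, then biotinylated RON2 peptide at 25 nM; detection used donor plus acceptor beads, 10 µg/mL apiece, read by AlphaScreen after 30 min at room temperature.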
Pf growth 96h – Primary qHTS for delayed death inhibitors of the malarial parasite plastid, 96 hour incubation. P. falciparum luciferase reporter growth, 96 h. Potency, µM (doses to about 28.7 µM), without a hit: top-dose activity change, negative = inhibition, actives largely listed as inhibitors. 320,000 compounds, 6.9% hits; also: potency is read from the fitted curve at half-maximal effect; % is scaled to controls: 0 for no effect and ±100 for the full control effect
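Delayed-death screen, second-generation endpoint: infected erythrocytes, 2% hematocrit, 0.05% parasitemia final; 96 hours at 37 C, 5% CO2; luciferase detection reagent; luminescence decrease equals reduced growth.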
HCV inhibitor – qHTS Assay for Inhibitors of Hepatitis C Virus (HCV); Huh7.5.1 HCVcc-Cre infection, luciferase reporter, 44 h; Potency, µM (doses to about 41.8 µM), without a hit: top-dose activity change, negative = inhibition, hits mostly inhibitors; 340,000 compounds, 3.4% hits; also: potency is read from the fitted curve at half-maximal effect; % is scaled to controls: 0 for no effect and ±100 for the full control effect
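Luciferase read-out (15 sec integration) after a 15 min room-temperature substrate step quantifies HCVcc-Cre infection. Cells, 1,000 per well, had compound added 4 h post-plating, then virus at ~0.5 moi, and were cultured 44 h.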
CHX counter – Cycloheximide Counterscreen for Small Molecule Inhibitors of Shiga Toxin; AID 2314, 2010; 300,000 compounds, 12% hits; max response, %; cell reporter, cycloheximide protein synthesis inhibition counterscreen; in the data active = max response mostly above about 13%, no sharp cut-off; inactive = mostly below about 14%; also: read at 38.3 µM for the half of the compounds with a filed dose; 0% is about no effect
* marks the source's active call; other numbers are inactive results; [ ] = dose if it differs, or a comment. Unless noted, calls follow the shape of the dose curve; as a rule, active = well fitted curve in the direction sought with a large enough effect; inconclusive = small, poorly fitted or top-dose-only effect, or another doubt; inactive = no such curve, though single readings can be large; an effect the other way counts as inactive or inconclusive.

Results for Oc1ccc2ccccc2c1CNc1ccc(Br)cn1 ?
Pf growth 48h: -9%; Shiga inhibitor: 66*; AMA1-RON2 inh: -5%; Pf growth 96h: inconclusive; HCV inhibitor: inconclusive; CHX counter: 46*

Results for CC(=O)c1ccc(NC(=O)C(C)Sc2n[nH]c(-c3cccnc3)n2)cc1 (configuration not stated) ?
Pf growth 48h: -35%; Shiga inhibitor: -4; AMA1-RON2 inh: -9%; Pf growth 96h: inconclusive; HCV inhibitor: 9%; CHX counter: -1

Results for CCOC(=O)CCC1(C(=O)OC)C(=O)CCCCCC=C1C(=O)OC (configuration not stated) ?
AMA1-RON2 inh: 4%

What do the screens show for `Cc1ccc2nc(-c3ccccn3)cc(C(=O)NC3CCN(C)CC3)c2c1`?
Pf growth 48h: -11%; Shiga inhibitor: -17; HCV inhibitor: 2%; CHX counter: -3

Results for CCC(=O)N[C@@H]1C=C[C@@H](CC(=O)NCc2ccccc2F)O[C@@H]1CO ?
AMA1-RON2 inh: -5%

How did CC(C)=CCc1c([C@@H]2CCc3ccc(O)cc3O2)cc2c(c1O)OC(C)(C)C=C2 do in these assays?
AMA1-RON2 inh: -10%; HCV inhibitor: 14µM*

Results for CCc1sc(C(=O)Nc2nccs2)cc1C ?
Pf growth 48h: 56%; Shiga inhibitor: 55*; AMA1-RON2 inh: 32%; Pf growth 96h: 115%; HCV inhibitor: -11%; CHX counter: 57*

What do the screens show for `COc1ccc2c(O)c(-c3c(C)cc(C)cc3C)c(=O)[nH]c2c1`?
AMA1-RON2 inh: -4%; HCV inhibitor: 10%

How did Cc1ccc(CSCCNS(=O)(=O)c2ccccc2)cc1 do in these assays?
Pf growth 48h: 2%; Shiga inhibitor: -9; AMA1-RON2 inh: -5%; Pf growth 96h: 1.5µM*; HCV inhibitor: -17%; CHX counter: -2

How did CCc1ccc(NC(=O)CSc2ccc(-c3ccco3)nn2)cc1 do in these assays?
Pf growth 48h: 2%; Shiga inhibitor: 24; AMA1-RON2 inh: -2%; Pf growth 96h: 32%; HCV inhibitor: inconclusive; CHX counter: 17*

Results for Cc1ccc(C)c(NC(=O)CN(C)C(=O)c2cc3ccccc3oc2=O)c1 ?
AMA1-RON2 inh: 4%; HCV inhibitor: 5%

How did COc1ccccc1N1CCN(CCCN=C2CC(=O)N(C)C(=O)N2C)CC1 do in these assays?
AMA1-RON2 inh: -6%; HCV inhibitor: -18%

Results for Cc1cccc(N=C2CCCC2C(=O)Nc2cccc(C)c2C)c1C (configuration not stated) ?
AMA1-RON2 inh: -12%; HCV inhibitor: 13%

Results for CN(C)/C=N/c1ncnc2c1cnn2-c1ccc(C(F)(F)F)cn1 ?
Pf growth 48h: 41%; Shiga inhibitor: 77*; AMA1-RON2 inh: -11%; Pf growth 96h: 17%; HCV inhibitor: 26%; CHX counter: 41*

What do the screens show for `c1ccc(CNCC2COc3ccccc3O2)cc1` (configuration not stated)?
Pf growth 48h: 13%; Shiga inhibitor: 49*; AMA1-RON2 inh: -9%; Pf growth 96h: 71%; HCV inhibitor: 9%; CHX counter: 2

What do the screens show for `Cn1c(C(=O)NC2CCCCCC2)cc2c(=O)n(C)c3ccccc3c21`?
Shiga inhibitor: 15; AMA1-RON2 inh: -1%; Pf growth 96h: -8%; HCV inhibitor: -7%; CHX counter: -3

Results for CCS(=O)(=O)n1nc(-c2ccc(Cl)cc2)nc1N ?
Pf growth 48h: 33%; Shiga inhibitor: 30; AMA1-RON2 inh: 0%; Pf growth 96h: -13%; HCV inhibitor: -18%; CHX counter: 15

What do the screens show for `CCNc1nc(NCC)n2c(SCC(=O)Nc3cccc(F)c3)nnc2n1`?
Pf growth 48h: inconclusive; AMA1-RON2 inh: 11%; Pf growth 96h: -23%; HCV inhibitor: -7%

How did CCCn1c(SCc2ccccc2)nc2c1c(=O)[nH]c(=O)n2C do in these assays?
Pf growth 48h: -24%; Shiga inhibitor: -27; AMA1-RON2 inh: -1%; HCV inhibitor: 2%; CHX counter: 4

What do the screens show for `Cc1ccc(C(=O)C(C)CN2CCCCC2)cc1` (configuration not stated)?
Pf growth 48h: 13µM*; Pf growth 96h: 13µM*

Results for Cc1cccc(-c2cc3nc(C)cc(NCCCn4ccnc4)n3n2)c1 ?
Pf growth 48h: inconclusive; Shiga inhibitor: -13; AMA1-RON2 inh: inconclusive; HCV inhibitor: inconclusive; CHX counter: 19

What do the screens show for `CC1=NN(C(=S)Nc2ccccc2)C(c2ccccc2)C1` (configuration not stated)?
Pf growth 48h: 9.3µM*; Shiga inhibitor: 41; AMA1-RON2 inh: -10%; Pf growth 96h: 2.6µM*; HCV inhibitor: 25%; CHX counter: 6

Results for Cc1sc2c(c1C)CN(C1CC(C)(C)NC(C)(C)C1)CN2C(=O)c1ccco1 ?
Pf growth 48h: inconclusive; Shiga inhibitor: 44*; Pf growth 96h: 161%; HCV inhibitor: inconclusive; CHX counter: 23*

Results for CC1OC(C2CCCCC2)Cc2[nH]c(=S)[nH]c(=O)c21 (configuration not stated) ?
AMA1-RON2 inh: 118%

How did Cc1nc2c(C(=O)Nc3ccc(N4CCCC(O)C4)cc3)snc2c(=O)[nH]1 (configuration not stated) do in these assays?
Pf growth 48h: 1.7µM*; Shiga inhibitor: 1; AMA1-RON2 inh: -7%; Pf growth 96h: inconclusive; HCV inhibitor: -10%; CHX counter: 2

What do the screens show for `CC1CCN(c2c(NCC3CCC(C(=O)NCCC4=CCCCC4)CC3)c(=O)c2=O)CC1` (configuration not stated)?
Pf growth 48h: 7.4µM*; Shiga inhibitor: -3; AMA1-RON2 inh: -6%; Pf growth 96h: inconclusive; HCV inhibitor: -3%; CHX counter: 4

What do the screens show for `O=C1C=C(O)c2[nH]c(=O)ccc2C1=O`?
AMA1-RON2 inh: -6%; HCV inhibitor: 24%

What do the screens show for `Nc1cccc2c1C(=O)N(C(=O)/C=C/c1ccc(F)cc1)C2=O`?
Pf growth 48h: 54%; Shiga inhibitor: 76*; AMA1-RON2 inh: 14%; Pf growth 96h: 43%; HCV inhibitor: -29%; CHX counter: 37*

Assay outcomes from PubChem.
